In all, about 360,000 compounds went through this assay and about 3,500 (0.97%) were called active.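 Rule for the calls: active = activation above a per-plate cutoff, the mean activation of sample wells on that plate plus 3 SD (cut at about 8% in these data); inactive = the rest.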 The entries come from a sample that favours actives as a whole.
What follows are molecules tested against Melanocortin receptor 4 (Homo sapiens) (UniProt P32245) (assay: MC4R agonists recruiting beta-arrestin, primary screen, cell-based, luminescence, agonist arm of biased-ligand search (AID 540308)). Details: U2OS MC4R beta-arrestin complementation, at 8.9 µM, stronger effect = higher value, percent of melanotan II response, DMSO zero.
Sequence of Melanocortin receptor 4 (Homo sapiens) (P32245 whole entry, looked up): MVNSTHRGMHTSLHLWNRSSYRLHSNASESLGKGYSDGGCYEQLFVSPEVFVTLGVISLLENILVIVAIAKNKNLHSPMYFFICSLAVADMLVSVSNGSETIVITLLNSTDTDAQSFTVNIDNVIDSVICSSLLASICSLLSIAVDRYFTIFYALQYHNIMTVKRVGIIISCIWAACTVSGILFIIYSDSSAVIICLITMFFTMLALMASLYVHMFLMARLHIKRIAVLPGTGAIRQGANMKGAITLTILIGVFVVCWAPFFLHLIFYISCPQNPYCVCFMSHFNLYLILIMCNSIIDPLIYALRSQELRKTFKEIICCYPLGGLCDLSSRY
For COc1ccc(Cl)cc1-n1c(C)cc(C(=O)OCC(=O)N2CC(=O)Nc3ccccc32)c1C, the activation was 15.3% (active).
COCCNc1ncnc2c1ncn2[C@H]1CN(Cc2ccc(OC)cc2)C[C@@H](CO)O1 was tested, and the activation was 0% (inactive).
COC(=O)c1ccc(OCC(=O)NC(C)(C)C)cc1 was tested, and the activation was -0.44% (inactive).
In the case of COc1ccccc1C(=O)OCC(=O)NCCNC(=O)COC(=O)c1ccccc1OC, the activation was -1.16% (inactive).
For OCCN1CCN(c2ncnc3c2ncn3[C@H]2CN(Cc3ccco3)C[C@@H](CO)O2)CC1, the activation was -0.69% (inactive).
CCOC(=O)c1c(NC(=O)CNC2CCCc3ccccc32)sc(C(N)=O)c1C (centres undefined) was tested, and the activation was 8.65% (active).
With CC1(C(=O)NCc2ccc(F)c(F)c2)Cc2c(-c3ccc4c(c3)OCO4)ccnc2O1 (centres undefined) the activation was -2.86% (inactive).
In the case of CCc1nc2c(OCCOc3ccc(F)cc3)cccn2c1N(C)C(=O)c1ccccc1F, the activation was 0.11% (inactive).
With COc1ccc(-n2nnc3c(=O)n(CC(=O)N4CCC(Cc5ccccc5)CC4)cnc32)cc1 the activation was 3.13% (inactive).
COC(=O)c1ccccc1NC(=O)CSc1nnnn1C was tested, and the activation was -1.06% (inactive).
With COc1ccc(-c2noc(COc3ccc(Cl)c(C)c3)n2)cc1 the activation was 9.56% (active).
COc1cncc(-c2cnc3sc(NCCc4ccccn4)nn23)c1 was tested, and the activation was -0.85% (inactive).
For COc1ccc2oc(=N)c(C(=O)Nc3ccc(Br)cc3)cc2c1, the activation was 1.15% (inactive).
In the case of COc1cc(NC(=O)c2[nH]cnc2C(N)=O)cc(C(=O)Nc2cccc(C(F)(F)F)c2)c1, the activation was 1.84% (inactive).
In the case of CCCCN(C=O)c1c(CC)nc2c(OCc3ccccc3C(=O)OC)cccn12, the activation was 0.49% (inactive).
With CCc1nc2ccc(C(=O)NCCNC(C)=O)cn2c1N(CC)Cc1cccc(Br)c1 the activation was -0.75% (inactive).
With COC(=O)c1c(C)[nH]c(C(=O)/C=C/c2ccc(Cl)cc2)c1C the activation was 30.6% (active).
In the case of CCCS(=O)(=O)NC(=O)C1(C)CCCN(C(=O)c2cccs2)C1 (centres undefined), the activation was -0.48% (inactive).
With COc1ccc(NC(=O)c2cc(-c3cc(OC)c(OC)c(OC)c3)nc3ccccc23)c(OC)c1 the activation was 1.47% (inactive).
For CC(C)CNS(=O)(=O)c1ccc(CCC(=O)NCc2ccc(Cl)cc2)cc1, the activation was 0.27% (inactive).
CC(=O)Nc1ccc(NC(=O)c2sc3nc4c(c(-c5ccc(C)cc5)c3c2N)CCC4)cc1 was tested, and the activation was 11.7% (active).
With COc1ccc(CC(=O)Nc2c(C(N)=O)oc3ccccc23)cc1 the activation was -1.72% (inactive).
With Cc1cccnc1CC(C)NC(=O)c1cc(COc2cncc(Cl)c2)on1 (centres undefined) the activation was 0.62% (inactive).
In the case of COc1cc(C2C3=C(CCCC3=O)OC3=C2C(=O)CCC3)ccc1OCC(=O)Nc1ccccc1, the activation was -1.3% (inactive).
For Cc1ccc(-c2csc(NC(=O)Cn3[nH]c(=O)c4ccccc4c3=O)n2)cc1, the activation was 16.1% (active).
In the case of O=C(NCc1ccc(F)cc1)c1cc(C2CCCCN2C(=O)c2ccccn2)on1 (centres undefined), the activation was 1.1% (inactive).
Cc1ccc(S(=O)(=O)NCCC(=O)Nc2cccc(S(N)(=O)=O)c2)cc1C was tested, and the activation was -1.36% (inactive).
Cc1cc2nc(SCCN3CCOCC3)[nH]c2cc1C was tested, and the activation was 3.6% (inactive).
S=C(Nc1ccccc1)Nc1ccc2ccccc2c1 was tested, and the activation was 0.79% (inactive).
With O=C(NCc1ccc(F)cc1)c1cc(C2CCCCN2C(=O)c2cccs2)on1 (centres undefined) the activation was -0.1% (inactive).
In the case of CCc1nc2c(OCCOc3ccccc3)cccn2c1N(C)C(=O)c1ccc(OC)cc1, the activation was -0.76% (inactive).
For Brc1ccc(-c2csc(N/N=C/c3cccnc3)n2)cc1, the activation was 11.6% (active).
With O=C(Nc1ccon1)c1nc[nH]c1C(=O)NCc1ccccc1 the activation was -0.8% (inactive).
CN(C)C(=O)c1cccc(-c2cnc3c(NC=O)cc(-c4ccc(C(=O)N5CCOCC5)cc4)cn23)c1 was tested, and the activation was 3.87% (inactive).
With Cc1c(-c2ccccc2)n[nH]c1C(=O)N=Nc1c(O)[nH]c2ccccc12 the activation was 17.7% (active).
In the case of COc1ccc(OC)c(NC(=O)C2(C)CCN2C(=O)Cc2ccccc2)c1 (centres undefined), the activation was -0.64% (inactive).
With O=C(NCc1cccnc1)c1cc(C2CCCN(C(=O)C3CCCCC3)C2)on1 (centres undefined) the activation was 0.25% (inactive).
In the case of COc1ccc(CC(N)c2csc(NC(=O)Nc3ccc(C(C)C)cc3)n2)cc1 (centres undefined), the activation was 4.05% (inactive).
With O=C(Nc1ccc(Cl)cn1)c1ccc2c(c1)OCCO2 the activation was 0.85% (inactive).
With Cc1cc(C(=O)N2CCCC2(C)C(=O)O)c(C)o1 (centres undefined) the activation was -0.89% (inactive).
Cc1nn(C)c(C(=O)NNC(=S)NC2CCCCC2)c1Cl was tested, and the activation was -2.05% (inactive).
With C=CCn1c(SCCOc2ccc(OC)cc2)nnc1C(NC(=O)c1ccc(OC)cc1)C(C)C (centres undefined) the activation was 2.5% (inactive).
For COc1ccc(O)c(/C=N/N=C/c2cccc([N+](=O)[O-])c2)c1, the activation was -0.29% (inactive).
With O=C(Cn1cnc2c(nnn2-c2ccccc2)c1=O)N1CCC(Cc2ccccc2)CC1 the activation was 11.7% (active).
In the case of CCN1C[C@@H]2[C@@H]3C(=O)N(Cc4ccccc4)C(=O)[C@@H]3[C@](Cc3ccccc3)(C(=O)OC)N2C1=NC1CCCCC1, the activation was 13.2% (active).
For CC(C)c1ccc(Nc2nnc(SCC(=O)c3nnc(-c4ccccc4)o3)s2)cc1, the activation was -0.71% (inactive).
CCN(CC(=O)Nc1c(F)cccc1F)C(=O)c1ccc(S(=O)(=O)N2CCCCC2)cc1 was tested, and the activation was -2.71% (inactive).
For O=C(c1cn(-c2ccccc2)nc1-c1cccnc1)N1CCN(S(=O)(=O)c2ccccc2F)CC1, the activation was -2.08% (inactive).
For O=C(CN1CCOCC1)N/N=C/c1ccc(-c2ccc(Br)cc2)o1, the activation was -3.54% (inactive).
With O=C(Nc1ccc(Cl)c(C(F)(F)F)c1)C1Cc2c(-c3ccccc3Oc3ccccc3)ccnc2O1 (centres undefined) the activation was -1.84% (inactive).
In the case of Cc1ccc(S(=O)(=O)NCCC(=O)NCc2ccc(Cl)cc2)cc1C, the activation was -1.43% (inactive).
With N#CCC(=O)N/N=C/c1cn(Cc2ccc3ccccc3c2)c2ccccc12 the activation was 11.1% (active).
In the case of CNc1cncc(-c2ccc(NS(C)(=O)=O)cc2)n1, the activation was -1.66% (inactive).
In the case of CCOC(=O)c1c(NC(=S)SC)sc(C(=O)N2CCc3ccccc3C2)c1C, the activation was -0.37% (inactive).
For CCn1c(C(O)c2cc(OC)ccc2OC)nc2ccccc21 (centres undefined), the activation was -1.32% (inactive).
O=C(CCCn1c(SCC(=O)c2ccc(F)cc2)nc2ccccc2c1=O)NCc1ccco1 was tested, and the activation was 29.6% (active).
COc1cccc(CNC(=O)c2nnn(CC(=O)Nc3cc(Cl)ccc3C)c2N)c1 was tested, and the activation was 11.7% (active).
CSc1ncccc1C(=O)Nc1ccc2c(c1)OCO2 was tested, and the activation was -2.93% (inactive).
With O=C(NCc1cccnc1)c1ccc2nc([C@@H]3O[C@H](CO)[C@H](O)[C@H](O)[C@H]3O)[nH]c2c1 the activation was -1.52% (inactive).
For CCOc1ccc(C(=O)Nc2ccc(S(=O)(=O)NCC3CCCO3)cc2)cc1OCC (centres undefined), the activation was -3.73% (inactive).
For Cc1cccc(CNC(=O)c2sc(=O)n(Cc3ccccc3C)c2C)c1, the activation was 0.16% (inactive).
With CCCOc1ccc(/C=N/NC(=O)C2CC2)c(OCCC)c1 the activation was 0.66% (inactive).
In the case of CCc1nc2c(OCc3ccc(C(=O)OC)cc3)cccn2c1N(C)C(=O)C(C)C, the activation was 1.62% (inactive).
COc1ccc2nc(NC(=O)c3ccc(Br)s3)sc2c1 was tested, and the activation was 16.2% (active).
For Cc1ccc(C)c(N2CCN(S(=O)(=O)c3c(C)[nH]c(C)c3C(=O)N3CCCC3)CC2)c1, the activation was -0.89% (inactive).
In the case of COc1cc(CNc2ncnc3c2ncn3[C@H]2CN(Cc3cccs3)C[C@@H](CO)O2)cc(OC)c1OC, the activation was 1% (inactive).
With CCc1nc2c(OCc3cccc(OC)c3)cccn2c1N(C)C(=O)C(C)C the activation was 1.4% (inactive).
For CCCCNC(=O)CSc1nc2n[nH]c(C)c2c(=N)n1-c1cccc(Cl)c1C, the activation was -1.55% (inactive).
In the case of O=C(CN1C(=O)/C(=C\c2ccccc2F)SC1=S)Nc1nc2ccccc2s1, the activation was 0.77% (inactive).
For NS(=O)(=O)c1ccc(NC(=S)Nc2ccc(Br)c(Cl)c2)cc1, the activation was -1.38% (inactive).
In the case of CCN(CC)S(=O)(=O)c1ccc(OC)c(NC(=O)CCc2c(C)noc2C)c1, the activation was -1.81% (inactive).
COc1ccc(C(C)(O)c2nc(-c3ccc(C)c(C)c3)cs2)cc1 (centres undefined) was tested, and the activation was 0.79% (inactive).
For CC(C)(C)c1ccc(S(=O)(=O)NC(=O)C2(C)CCN2C(=O)CC2CC2)cc1 (centres undefined), the activation was -2.01% (inactive).
For O=C(Nc1nnc(COc2ccccc2)s1)Nc1ccccc1F, the activation was -0.21% (inactive).

— PubChem BioAssay AID540308 (The Scripps Research Institute Molecular Screening Center, 2011)
